# Screens from PubChem.
# SW480 rerep – DNA re-replication induction in SW480 cells | Potency, µM (top dose mostly 46.1 µM), inactives show at the top dose re-replication activation, most hits filed as activators | hit rate 1.8% among 340,000 | SW480 DNA re-replication, Hoechst DNA content imaging, 48 h; note: % of control where 0% means no effect; nearly all actives have a fitted effect of over 55% in size
#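 Treated cells incubate 48 hr (37 C, 5% CO2), are stained 40 min with Hoechst, and nuclear fluorescence is enumerated; a rise in nuclei with high DNA signal marks re-replication.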
# p53 reactivation – restores transcriptional activity of mutant p53. H1299 p53-A138V BP100-luciferase reporter, luminescence, 24 h. Potency, µM (doses to about 92.2 µM), inactives show at the highest dose activity change, positive = activation, usual class: activators. hit rate 0.063% among 320,000. AID 504706; note: % of control where 0% means no effect; nearly all actives have a fitted effect of over 45% in size
#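 H1299 (p53-null), stable ts p53-A138V + BP100-Luc; 1000 cells/well, Opti-MEM/10% FBS; cpd 4 pt, 1:5; 24 h, 37 deg C, 5% CO2; detection reagent 10 min RT; luminescence.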
# A-T KAP1 phos – potential ataxia-telangiectasia treatment; F2112 A-T fibroblasts, KAP-1 phosphorylation AlphaLISA; neocarzinostatin DNA damage 30 min before lysis; Potency, µM (top dose mostly 57.5 µM), for the others: at the top dose activation, usual class: activators; hit rate 0.19% among 320,000; note: % of control where 0% means no effect; nearly all actives have a fitted effect of over 45% in size
#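 ATM-like activity read as KAP-1 phosphorylation via AlphaLISA donor/acceptor antibody pairs after lysis and 6 hr at 25C. Cells were ATM-null patient fibroblasts (F2112, hTERT), dosed 60 min, then exposed to the DSB inducer NCS for 30 min.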
# ELG1 DNA repair – blocks ELG1-dependent DNA repair in HEK293T cells; hit rate 2.3% among 330,000; HEK293T ELG1-luciferase reporter, luminescence, 16 h; DNA damage induced by 5-fluorouridine; Potency, µM (highest dose often 46.1 µM), inactives show top-dose activity change, negative = inhibition, most hits filed as inhibitors; note: % is set by controls: 0 for no effect and ±100 for the full control effect; nearly all actives have a fitted effect of over 55% in size
#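 Quantitative HTS, concentration-response format. 2,000 cells/well co-treated with 5-fluorouridine and compound, 16 hr in 5% CO2 at 37 °C; ONE-Glo luminescence read after 30 min.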
# MCF10A rerep – inducers of DNA re-replication in MCF 10A breast cells. MCF 10A DNA re-replication, Hoechst nuclear intensity, 48 h. Potency, µM (titrated, usually from 46.1 µM), without a hit: top-dose activity, positive = re-replication, hits mostly activators. hit rate 2.9% among 350,000. AID 624296; note: % of control where 0% means no effect; nearly all actives have a fitted effect of over 50% in size
# ELG1 genotoxic – induces genotoxicity in HEK293T cells with luciferase-tagged ELG1; HEK293T ELG1-luciferase reporter, luminescence, 16 h; Potency, µM (doses to about 46 µM), for the others: at the highest dose activity change, positive = activation, hits mostly activators; hit rate 1.3% among 330,000; note: % of control where 0% means no effect; nearly all actives have a fitted effect of over 60% in size
#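 Quantitative HTS format in 1536-well plates. HEK293T ELG1-luciferase reporter cells receive test compound and are incubated 16 hr at 37 °C, 5% CO2; ONE-Glo added, 30 min room temperature, then luminescence read.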
# Active calls of the source: *; ? = inconclusive; . = no result given. Only some compounds are listed: those with a hit (about 7.1% of all), similar ones and a draw of the others. Calls come from the whole dose curve; as a rule, active = well fitted curve in the direction sought with a large enough effect; inconclusive = small, poorly fitted or top-dose-only effect, or another doubt; inactive = no such curve, though single readings can be large; an effect the other way counts as inactive or inconclusive. Potency is the fitted concentration of half-maximal effect.
SMILES,SW480 rerep,p53 reactivation,A-T KAP1 phos,ELG1 DNA repair,MCF10A rerep,ELG1 genotoxic
O=C(Nc1ccncc1)c1ccc2c(c1)S(=O)(=O)c1ccccc1C2=O,-25%,-5%,-1%,9.2µM*,0%,-11%
O=C(NNC(=O)c1ccccn1)c1cccc([N+](=O)[O-])c1,?,3%,-2%,12µM*,-2%,-4%
Cc1ccc2nc(/C(C#N)=C\c3ccc(Oc4ccc(C(F)(F)F)cc4[N+](=O)[O-])cc3)[nH]c2c1,13µM*,?,-7%,?,3%,16%
N#Cc1ccc(C(=O)OCCCc2cc3ccccc3c(=O)o2)cc1,2%,14%,16%,12%,6%,2%
CCn1cc(C(=O)NCc2ccco2)c(=O)c2cc(F)c(N3CCN(C(=O)c4ccco4)CC3)cc21,-2%,-8%,1%,?,13µM*,-11%
N#C/C(C(N)=O)=c1/ccc2c(c1)N1C3=C(CCCC3)CC3CCCCC31N=2 (stereo unspecified),2%,0%,-5%,21µM*,-4%,-28%
COc1ccccc1/C=C/C(=O)NCC(=O)n1nc(C)cc1C,-4%,-2%,-1%,?,0%,3%
COc1ccc2c(=O)c(C)c(-c3ccccc3)oc2c1CN(C)C,-2%,.,.,.,0%,.
Cc1cc(C(F)(F)F)nc(SCC(=O)c2cccc([N+](=O)[O-])c2)n1,-3%,-4%,2%,-4%,?,-2%
CCOC(=O)/C(=C\c1ccc(OC)c(OC)c1)C(=O)c1cccnc1,20%,-2%,-2%,?,26µM*,-1%
O=[N+]([O-])c1cccc(NC(=S)N2CCc3ccccc32)c1,-8%,?,-8%,13µM*,-2%,1%
COc1cc(C(=S)N2CCOCC2)cc(Br)c1OS(=O)(=O)c1ccccc1,-45%,-5%,-3%,16µM*,22%,-6%
Cc1ccc(Nc2c(-c3ccc(N4CCOCC4)cc3)nc3cnccn23)cc1,?,-2%,-3%,?,18µM*,?
CC1=NN(c2ccccc2)C(=O)C1C=Nc1ccc(N(C)C)cc1 (stereo unspecified),?,?,-5%,6.5µM*,0%,1%
Cc1cc(C)c2c(N)c(C(=O)NC3CC3)sc2n1,-3%,-1%,1%,23%,-1%,-1%
CC1(C)Oc2ccc3ccc(=O)oc3c2/C(=C/NCCN/C=C2\C(=O)C(C)(C)Oc3ccc4ccc(=O)oc4c32)C1=O,.,-4%,0%,8.2µM*,.,-3%
COc1ccc(-c2cc(C(F)(F)F)nc(S(C)(=O)=O)n2)cc1,11%,-19%,.,-26%,?,?
CCCC(NC(=O)CCc1c(C)c2cc3c(-c4ccccc4)coc3cc2oc1=O)C(=O)O (stereo unspecified),-5%,-7%,10%,13%,18%,2%
Cc1ccc(O)c(-c2cc(-c3ccccc3F)[nH]n2)c1,12%,?,6%,?,?,11µM*
Cc1ccc(Cn2c(-n3nc(C)cc3C)nc3c2c(=O)[nH]c(=O)n3C)cc1,-1%,-2%,1%,2%,0%,1%
N#Cc1c(-c2ccccc2)c(-c2ccccc2)nn(CC(=O)NNC(=O)Nc2ccc(Cl)cc2)c1=O,?,10%,-11%,-1%,?,-7%
CCCCN(C(=O)c1ccc(-n2nc(C)cc2C)cc1)c1c(N)n(CCC)c(=O)[nH]c1=O,2%,-2%,-5%,-4%,-1%,0%
O=C(Nc1cc(S(=O)(=O)N2CCOCC2)ccc1Cl)c1ccc(=O)[nH]c1,-76%,9%,0%,18%,-19%,5%
CNCC(=O)Nc1ccc(OC(F)(F)F)cc1,-1%,0%,5%,22%,0%,2%
O=C(CSc1cn[nH]n1)Nc1cccc(C(F)(F)F)c1,0%,-6%,-1%,-4%,-4%,1%
SMILES,SW480 rerep,p53 reactivation,A-T KAP1 phos,ELG1 DNA repair,MCF10A rerep,ELG1 genotoxic
NNC(=O)c1cc2ccccc2[nH]1,18µM*,1%,4%,-20%,12µM*,-5%
CCN(CC)CCNc1ncnc2c1sc1nc(N3CCCC3)c3c(c12)CC(C)(C)OC3,14%,-3%,1%,?,21µM*,?
N#C/C(=C\c1c(Cl)cccc1Cl)c1nc2ccccc2o1,29%,3%,5%,3%,?,3%
Cc1ccc2c(c1)-n1c(nc3ccc(C)cc3c1=O)C(Cc1ccccc1)NC2=O (stereo unspecified),.,-6%,-9%,-23%,.,-1%
CCOC(=O)[C@@H]1[C@H]2COc3cc(OC)ccc3[C@@H]2N2C(=O)N(c3cccc(Cl)c3)C(=O)[C@@]12C,-10%,6%,10%,12%,0%,0%
COc1cc(OC)cc(C(=O)Oc2c(CN3CCOCC3)cc(Cl)c3cccnc23)c1,?,2%,5%,16µM*,-3%,-11%
COc1ccc(-c2coc3cc4oc(=O)c5ccccc5c4cc23)cc1F,2.5µM*,16%,1%,-15%,?,7%
CC1CN(C(C)C)C(=S)NC1=O (stereo unspecified),0%,.,.,.,0%,.
O=C(c1cc(-c2ccccc2)nc2ccccc12)N1CCN(C2CCS(=O)(=O)C2)CC1 (stereo unspecified),-25%,1%,-8%,6%,7%,1%
Nc1nnc(-c2cc3ccccc3oc2=O)s1,2%,8%,7%,?,1%,?
CC(C)(C)OC(=O)NC1CNNC1=O (stereo unspecified),-6%,5%,-14%,19%,5%,4%
CCn1c(Cc2ccc(OC)cc2)nnc1SCC(=O)N1CCN(c2ccccc2)CC1,-2%,-3%,-3%,?,22%,-9%
CCCCN(CC)CCCNC(=O)c1cc2cc3ccc(C)cc3nc2o1,-63%,-1%,11%,-3%,-20%,-1%
COc1ccc(/C=N/Nc2nc3ccccc3s2)cc1O,-4%,?,1%,?,15%,2.3µM*
O=C(c1cnn2c(C(F)(F)F)cc(-c3cccs3)nc12)N1CCN(C(c2ccccc2)c2ccccc2)CC1,-2%,-3%,-7%,5.8µM*,9%,-3%
O=C(COC(=O)CNC(=O)c1ccc([N+](=O)[O-])o1)Nc1ncc(C(F)(F)F)cc1Cl,8%,?,22µM*,15%,16µM*,-1%
Cc1ccc(NC(=S)N2CCCC2)cc1Cl,4%,-1%,6%,23%,-2%,16%
